Source: PubChem (National Center for Advancing Translational Sciences (NCATS))
Rows were chosen to be rich in hits. Some 10% of all compounds tested hit in one or more screens of this group.
G9a inh – qHTS Assay for Inhibitors of Histone Lysine Methyltransferase G9a; Histone-lysine N-methyltransferase EHMT2 (Homo sapiens), Q96KQ7; G9a H3K9 monomethylation, AlphaScreen, 2 h; Potency, µM (titrated, usually from 102 µM), without a hit: top-dose activity, negative = inhibition, most hits filed as inhibitors; actives 8.8% (n = 350,000); note: potency is the fitted concentration of half-maximal effect; % is set by controls: 0 for no effect and ±100 for the full control effect; nearly all actives have a fitted effect of over 75% in size
Target sequence (Q96KQ7 913-1193 limits assumed): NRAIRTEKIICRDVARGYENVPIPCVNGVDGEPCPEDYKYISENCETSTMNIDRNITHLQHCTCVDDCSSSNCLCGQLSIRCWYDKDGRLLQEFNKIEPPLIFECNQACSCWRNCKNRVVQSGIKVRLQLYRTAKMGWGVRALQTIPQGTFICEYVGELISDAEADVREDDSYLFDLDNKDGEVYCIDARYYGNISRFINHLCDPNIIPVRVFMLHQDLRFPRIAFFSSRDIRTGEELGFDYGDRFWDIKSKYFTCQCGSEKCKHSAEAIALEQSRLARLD
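Using a bead-based AlphaScreen, monomethylated H3K9 product from 2 h room-temperature reactions (G9a 20 nM, peptide 500 nM, SAM 20 uM) was detected with 0.5 ug/mL rabbit anti-H3K9me1 antibody.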
JMJD2A Tudor inh – qHTS Assay for Inhibitors of JMJD2A-Tudor Domain; Lysine-specific demethylase 4A (Homo sapiens), O75164; AlphaScreen JMJD2A-Tudor / H3K4me3 peptide binding; Potency, µM (titrated, usually from 114 µM), inactives show at the highest dose activity change, negative = inhibition, hits mostly inhibitors; actives 4.4% (n = 390,000); note: potency is the fitted concentration of half-maximal effect; % is set by controls: 0 for no effect and ±100 for the full control effect; nearly all actives have a fitted effect of over 50% in size
Six1-Eya2 blk – qHTS Assay for Inhibitors of the Six1/Eya2 Interaction; AlphaScreen GST-Six1/His-Eya2 binding, biochemical; active compounds read low; activity change, % (concentration not given with the values); actives 0.56% (n = 360,000); AID 651725, 2012; in the data active = activity change below about -65%; inconclusive = mostly about -30% to -63%; note: % is set by controls: 0 for no effect and ±100 for the full control effect
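Six1/Eya2 binding was read as AlphaScreen signal after compounds were pinned into GST-Six1 plus His-tagged Eya2 (5X stock 250/500 nM) in pH 8.0 Tris/NaCl/TCEP buffer, beads added, then incubated 1 h, 37 C, dark.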
HP1b binding inh – HTS for Inhibitors of HP1-beta Chromodomain Interactions with Methylated Histone Tails. Potency, µM (series often up to 114 µM), inactives show at the top dose activity change, negative = inhibition, hits mostly inhibitors. actives 0.56% (n = 390,000). AlphaScreen HP1-beta / biotin-H3K9me3 peptide binding. AID 540317, 2011. Chromobox protein homolog 1 (Homo sapiens), P83916; note: potency is the fitted concentration of half-maximal effect; nearly all actives have a fitted effect of over 70% in size
Target sequence (P83916 whole entry, looked up): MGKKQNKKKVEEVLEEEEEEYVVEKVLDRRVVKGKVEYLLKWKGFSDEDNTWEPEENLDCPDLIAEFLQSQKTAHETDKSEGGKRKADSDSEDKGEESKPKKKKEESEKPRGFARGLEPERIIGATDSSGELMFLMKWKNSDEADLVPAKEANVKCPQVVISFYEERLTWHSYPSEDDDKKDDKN
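HP1-beta protein (50 nM final) preincubated 30 min at room temperature with biotinylated H3(1-18)K9me3 peptide (50 nM) in PBS pH 7.4, 0.01% Tween-20, then compound added for 30 min. AlphaScreen streptavidin donor/nickel chelate acceptor beads (10 ug/mL final), 30 min dark, luminescence read.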
BAZ2B block – qHTS Assay for Inhibitors of BAZ2B; AlphaScreen BAZ2B-H3K14Ac peptide displacement; Potency, µM (titrated, usually from 114 µM), for the others: top-dose activity change, negative = inhibition, hits mostly inhibitors; actives 4.4% (n = 360,000); AID 504333, 2011; note: potency is the fitted concentration of half-maximal effect; % is set by controls: 0 for no effect and ±100 for the full control effect; nearly all actives have a fitted effect of over 60% in size
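In this displacement format the biotinylated H3(5-23) peptide acetylated at Lys14 serves as ligand at 50 nM, with BAZ2B at 50 nM in PBS pH 7.4 containing 0.01% Tween-20. Donor and acceptor beads are 10 ug/mL final.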
CtBP-E1A blk – qHTS Assay for Inhibitors of the CtBP/E1A Interaction | CtBP / adenovirus E1A interaction (AlphaScreen) | AlphaScreen GST-E1A/His-CtBP binding, 1536-well; active compounds read low | activity change, % (no concentration beside the values) | actives 0.49% (n = 340,000) | AID 651724, 2012; in the data active = activity change below about -65%; inconclusive = mostly about -30% to -63%; note: % is set by controls: 0 for no effect and ±100 for the full control effect
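GST-E1A and His-tagged CtBP (125 nM each as 5X stock) were preincubated with pin-transferred compound for 2 h at 37 °C in the dark, then glutathione donor and nickel acceptor beads were added for 1 h before AlphaScreen reading.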
The depositor's hits bear a star; u = inconclusive; x = not tested or not shown; [ ] = another dose, or the depositor's remark. Unless noted, calls come from the whole dose curve; as a rule, active = well fitted inhibition curve with a large enough effect; inconclusive = small, poorly fitted or top-dose-only effect; inactive = no such curve, though single readings can be large or run the other way.

SMILES | G9a inh | JMJD2A Tudor inh | Six1-Eya2 blk | HP1b binding inh | BAZ2B block | CtBP-E1A blk
CC1(C)N=C(Nc2nc3ccccc3o2)NC2=C1C(=O)CCC2 | x | -29.9% | x | x | x | x
CC(=O)c1ccc(N2CCN(CC(=O)Nc3ccc(N4CCOCC4)cc3)CC2)cc1 | -6.4% | x | x | x | -13.6% | x
CN1CCS/C1=C/C=C1/SC(=S)N(Cc2ccccc2)C1=O | u | u | u | 12.6µM* | 10µM* | -27.7
Cc1nc(NC(=O)c2ccccc2)sc1-c1csc(Nc2ccc(Cl)cc2Cl)n1 | 25.1µM* | x | x | x | 50.1µM* | x
O=C(O)/C=C/C(=O)Nc1ccc(N2CCOCC2)nc1N1CCOCC1 | 8.91µM* | -33.8% | -2.4 | u | -21.5% | 3.2
Cc1cccc(/C=N/n2c(C3CCCCC3)n[nH]c2=S)c1 | 2.51µM* | 56.2µM* | -19.0 | -15.6% | u | x
CCN(c1ccccc1)S(=O)(=O)c1nnc(NC(=O)C(C)Oc2ccccc2)s1 (stereo not drawn) | u | u | x | -36.2% | u | x
c1ccc(-c2ccccc2OCCCN2CCCC2)cc1 | 10µM* | 8.91µM* | -3.3 | u | u | 5.3
COc1ccc(N=C2S/C(=C\c3ccc(Cl)c([N+](=O)[O-])c3)C(=O)N2CCN(C)C)cc1 | u | 35.5µM* | -15.6 | 15.8µM* | 15.8µM* | x
C=C(C)CSc1nc2sc3c(c2c(=O)n1-c1ccccc1)CCC(C)C3 (stereo not drawn) | -0.4%[59 µM] | -3.3% | x | 30.6% | 0.4% | x
COc1ccc(-c2csc(NC3=NCCCCC3)n2)cc1 | -9.2%[59 µM] | -8.5% | -5.4 | 31.7% | -15.7% | -16.5
Cc1cc(C)cc(NC(=O)c2cn3c4c(ccc(Cl)c4c2=O)OC(C)C3)c1 (stereo not drawn) | u | -9.6% | x | 30.2% | -3.2% | x
CC(=O)c1cccc(NC(=O)c2cc3sc(Cl)cc3n2C)c1 | 0.3%[59 µM] | 1.1% | x | 12.6% | -7.9% | x
COc1ccc(-c2csc(NC(=S)NC(=O)c3ccc(S(=O)(=O)N(C)C)cc3)n2)cc1OC | u | -5.4% | -2.1 | 22.7% | -4.6% | -5.9
CC(C)Oc1ccc(C(CCN)C2CCCCC2)cc1 (stereo not drawn) | 15.8µM* | 22.4µM* | -0.2 | 79.4µM* | 50.1µM* | -5.7
Cc1ccc2ccc(C(Nc3ccccc3)c3ccccc3)c(O)c2n1 (stereo not drawn) | x | x | -18.1 | x | x | -23.1
CC(C)Oc1ccc(C(=O)Nc2c(C(=O)Nc3cccc(F)c3)oc3ccccc23)cc1 | u | -7.6% | x | 18.4% | -1.8% | x
Cc1cc(O)c(C(C)C)cc1N=Cc1ccccc1O | 5.62µM* | u | 14.2 | -16.9%[57 µM] | u | x
COc1ccc(Cl)cc1-n1cc(-c2ccccc2)nc1SCC(=O)Nc1ccc(C)cc1 | u | u | x | 2.3% | u | x
CCOc1ccccc1OCC(=O)Nc1cccc(S(=O)(=O)NC2=NCCCCC2)c1 | 23.4%[12.7 µM] | 5.7% | -9.8 | 29.9% | -5.1% | -1.3
NCCc1nc2cccnc2n1-c1ccccc1 | 33.5%[59 µM] | -10.3% | x | 33.2% | -21.1% | x
Cc1cccc(S(=O)(=O)Nc2nc3ccccc3nc2Nc2ccc3c(c2)OCO3)c1 | 44.7µM* | u | -0.3 | -16.9% | u | 5.7
COc1ccc(N2CCN(C(=O)c3ccc4c(c3)NC(=O)C(CSCc3ccc(C)cc3)N4)CC2)cc1 (stereo not drawn) | 7.94µM* | x | x | x | u | x
COc1ccc(NC(=O)CN2CCN(CC(=O)Nc3ccccc3Cl)CC2)cc1 | x | -14.3% | 4.7 | 39.6% | -7.3% | -16.8
CCc1ccc(S(=O)(=O)c2cnc3ccc(OC)cc3c2N2CCCC(C)C2)cc1 (stereo not drawn) | -11.3%[59 µM] | -8.0% | x | 24.2% | -11.9% | x
SMILES | G9a inh | JMJD2A Tudor inh | Six1-Eya2 blk | HP1b binding inh | BAZ2B block | CtBP-E1A blk
O=C(Cc1coc2ccc3ccccc3c12)NCc1ccccc1 | -10.3% | -13.4% | -1.9 | 19.6% | -6.1% | -2.2
COc1ccc2nc(C)cc(Nc3ccc(N4CCN(C)CC4)cc3)c2c1 | 44.7µM* | -35.5% | -19.4 | 14.2% | u | x
CCOC(=O)c1ccccc1NC(=O)CSc1nc(=O)[nH]c2c1CCC2 | 3.4%[59 µM] | -8.4% | x | -5.8% | -2.2% | x
Cc1cc(=O)n2[nH]c(C(=O)O)nc2n1 | u | 8.91µM* | 12.0 | -26.9% | u | 2.6
COc1ccc2c(c1)CC(C(=O)Nc1cc(OC)c(OC)c(OC)c1)CO2 (stereo not drawn) | 3.2%[59 µM] | -33.9% | x | 10.4%[57 µM] | -11.2% | x
O=C(Cn1c(=O)n(-c2ccccc2Cl)c(=O)c2sc3ccccc3c21)NC1CCCCC1 | 21.6%[59 µM] | -5.6% | x | 57.8% | 25.9% | x
Cc1ccccc1-c1nc(CS(=O)(=O)CC(=O)Nc2cccc(C(F)(F)F)c2)c(C)o1 | -2.0%[59 µM] | -24.2% | x | 15.0% | -8.5% | x
Cn1cc(Br)c(C(=O)NC(=S)Nc2ccc(S(N)(=O)=O)cc2)n1 | 44.7µM* | -6.8%[11.4 µM] | 5.6 | -2.4% | -14.5% | x
C#CCOCCOCCOCCNc1nc(N2CCN(C(=O)CCCCCCCCCCNC(=O)Cn3cc(CCCCCN)nn3)CC2)nc(N2CCN(C(=O)CCCCCCCCCCNC(=O)Cn3cc(C[C@@H](C)O)nn3)CC2)n1 | 12.8%[2.33 µM] | 25.1µM* | -13.7 | -27.0% | 79.4µM* | -26.7
N#CN1CCC(NS(=O)(=O)c2ccc(F)cc2)CC1 | x | -8.9% | x | x | x | x
O=C(CN1C(=O)NC2(CCCC2)C1=O)c1ccc(Cl)s1 | 79.4µM* | -7.9% | -4.8 | 8.4% | -1.9% | 5.1
CCOc1ccc(-n2c(C)cc(C(=O)CCl)c2C)cc1 | 44.7µM* | u | -5.4 | u | -22.5% | 2.8
CCOC(=O)CCNC(C)C1COc2ccccc2O1 (stereo not drawn) | 2.24µM* | 2.82µM* | 8.4 | 2.4% | -99.9% | -1.6
COc1ccc(NCc2cccn2-c2nnc(N3CCCCCC3)s2)cc1 | u | 44.7µM* | x | u | -38.8%[57.1 µM] | x
Cc1ccc(NC(=O)C(NS(=O)(=O)c2ccc3c(c2)CCC(=O)N3)c2ccccc2)cc1C (stereo not drawn) | u | -22.9% | x | 16.8% | u | x
O=c1c2ccccc2sc2c(CO)ccc(NCCN3CCCCC3)c12 | x | 50.1µM* | u | u | x | u
COc1ccccc1NS(=O)(=O)c1cc(NC(=O)C2CCC2)ccc1N1CCCCC1 | 3.55µM* | u | -4.1 | -32.4% | -25.8% | -1.6
CN(C)c1ccc(C(=O)NCC2CCCO2)cc1 (stereo not drawn) | u | -17.1% | 5.6 | 46.8% | -2.0% | 2.1
